Data: PubChem BioAssay (NCATS)
“And” between values parts separate entries of the source, which are not always exact repeats. Identical values can stand only once. Records with an inconclusive call do not appear. A number with no mark means an inactive call. The source made the active and inactive calls. The call rests on the fitted dose curve; in most records, active means well fitted cell-killing curve with a large enough effect; inconclusive means small, poorly fitted or top-dose-only effect, or effect the other way; inactive means flat fitted curve, though single readings scatter.

Experiment: Cell Viability - LYMP2-003 (AID 965);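 further: cells exposed to compounds for 24 h before reading; nearly all actives have a fitted effect of over 50% in size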;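 on activity change, negative = cytotoxicity: 0% = DMSO only and full effect = 92 µM tetraoctylammonium bromide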
Conditions: LYMP2-003 lymphoblastoid cell viability; series mostly up to 92.2 µM; activity change, negative = cytotoxicity: at the top concentration
Description: NIH Chemical Genomics Center [NCGC]
NIH Molecular Libraries Screening Centers Network [MLSCN]
National Institutes of Environmental Health Sciences [NIEHS]
National Toxicology Program [NTP]
We have developed a 1536-well cell-based assay for quantitative high throughput screening (qHTS) against a number of cell lines to determine in vitro cytotoxicity of small molecules. This particular assay uses a human lymphoblastoid cell line (LYMP2-003) purchased from Coriell Institute for Medical Research.
NCGC Assay Protocol Summary:
The CellTiter-Glo luminescent cell viability assay (Promega) is a homogeneous method to measure the number of viable cells in culture. The end point readout of this assay is based on quantitation of intracellular ATP, an indicator of metabolic activity, using the luciferase reaction. Luciferase catalyzes the oxidation of beetle Luciferin to oxyluciferin and light in the presence of ATP. The luminescent signal is proportional to amount of ATP present.
Using the CellTiter-Glo luminescent cell viability assay, the amount of cellular ATP was measured in the lymphoblastoid cell line with complete culture medium following compound treatment for 24 hours. The assay was performed in opaque white Kalypsys 1536-well plates. In the screen, tetraoctylammonium bromide was used as positive control. Library compounds were measured for their ability to cause acute toxicity in the cell line, as reflected by a decrease in intracellular ATP levels, in a concentration-dependent manner. […] AC50 values were determined from concentration-response data modeled with the standard Hill equation.
qHTS protocol for CellTiter Glo lymphoblastoid cellular assay
[Step] [Parameter] [Value] [Description]
1. Reagent; 5 uL; 2500 lymphoblastoid cells/well
2. Time; 5 hr; 37 C incubation
4. Controls; 23 nL; Tetraoctylammonium bromide 6.4pM to 92 uM
5. Time; 24 hr; 37 C incubation
6. Reagent; 5 uL; CellTiter Glo reagent
7. Time; 30 min; Room Temperature
8. Detection; Luminescence; Viewlux plate reader
Keywords: cell viability, cytotoxicity, lymphoblastoid cell line, luminescence, NTPHTS, NTPHTS_NCGC, NIEHS, DSSTox, MLSMR, MLSCN, NIH Roadmap, qHTS, NCGC
Potency means the concentration at half of the fitted maximal effect.

Structure (SMILES) | Potency | activity change, negative = cytotoxicity [%]
O=C(O)C(Cl)(Cl)Cl | inactive | –
ClC(Cl)(Cl)Cl | inactive | –
CC(C)CCON=O | – | 4.94
O=CC=O | – | -8.35
O=Cc1ccco1 | – | 0.673
O=C1C2CC=CCC2C(=O)N1SC(Cl)(Cl)Cl (stereo not given) | 12.6 µM (active) | –
ClCC1CO1 (stereo not given) | – | 19.9
ClC=C(Cl)Cl | – | 10.9
COC1=CC(=O)O[C@@H](/C=C/c2ccccc2)C1 | – | 9.07
C=CCN=C=S | – | 16.2
O=C/C=C/c1ccccc1 | inactive | –
O=[N+]([O-])c1ccccc1 | – | 6.57
C[C@H]1CCC[C@H](O)CCCCCc2cc(O)cc(O)c2C(=O)O1 | – | -5.89
[O]=[Cd] | – | 5.11
CCCCCl | – | 8.99
Clc1ccccc1Cl | – | 27.7
C[C@]12CCC(=O)C[C@@H]1CC[C@@H]1[C@@H]2CC[C@]2(C)[C@@H](O)CC[C@@H]12 | – | 9.68
CCCCCCCCOC(=O)c1ccccc1C(=O)OCCCCCCCC | – | 5.66
NNC(N)=O | – | 5.43
O=[N+]([O-])c1ccc(F)c([N+](=O)[O-])c1 | – | -4.84
S=C=S | – | 7.52
O=C1C=CC(=O)C=C1 | – | 4.02
Oc1cc(Cl)c(Cl)cc1Cl | – | 27.3
[Cl-].[Cl-].[Hg+2] | 0.794 µM (active) | –
O=C1CCO1 | – | 18.4
CCOC(=O)c1ccccc1C(=O)OCC | inactive | –
CC(C)(C)c1cc(O)ccc1O | – | -20.8
CC(C)Nc1ccc(Nc2ccccc2)cc1 | 39.8 µM (active) | –
COc1ccc2c(c1OC)C(=O)OC2C1c2cc3c(cc2CCN1C)OCO3 (stereo not given) | – | 18
[O]=[Cr](=[O])([OH])[O][Cr](=[O])(=[O])[OH] | 12.6 µM (active) and 20 µM (active) and 7.94 µM (active) | –
